# Only some compounds are listed: those with a hit (about 5.2% of all), similar ones and a draw of the others.
# Sfp PPTase inh: blocks B. subtilis Sfp PPTase activity; Q9F4F7; Biochemical Sfp PPTase activity, qHTS; Potency, µM, for the others: largest response in the series, negative = inhibition, most hits filed as inhibitors; actives 3.5% (n = 310,000); AID 1490;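 note: the enzyme is Sfp with the accession as filed and its product quenches rhodamine fluorescence; potency is the fitted concentration of half-maximal effect; 0% = enzyme reaction without inhibitor and -100% = no enzyme wells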
#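 With Hepes-Na pH 7.6 buffer containing 10 mM MgCl2, Sfp (15 nM) modified BHQ-2-YbbR (12.5 uM) using rhodamine-CoA (5 uM). Two reads 30 minutes apart at 525/598 nm yielded each well's rate.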
# Tau fluor counter: counter-screen for tau fibril formation inhibitors; tau K18 P301L Alexa594 fluorescence, heparin fibrillization; Potency, µM (doses to about 57.7 µM), without a hit: at the highest dose activity change, negative = decrease; actives 0.93% (n = 280,000); note: potency is the fitted concentration of half-maximal effect; nearly all actives have a fitted effect of over 55% in size
#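 Human tau K18 P301L (15 uM unlabeled, 0.24 uM Alexa 594-labeled) in 100 mM sodium acetate pH 7 with 20 uM heparin, 6 hr at 37 C. ThT 30 uM added, 1 hr ambient; Alexa 594 FP and total fluorescence read at 555/632 nm.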
# Tau fibril ThT: inhibitors of human tau fibril formation, thioflavin T binding | P10636 | recombinant tau K18 P301L, heparin-induced fibrillization, ThT fluorescence | Potency, µM (top dose mostly 57.4 µM), inactives show at the highest dose activity, negative = inhibition, actives largely listed as inhibitors | actives 2.1% (n = 270,000); note: potency is the fitted concentration of half-maximal effect; nearly all actives have a fitted effect of over 55% in size
# Target sequence (P10636 561-689 P618L limits assumed): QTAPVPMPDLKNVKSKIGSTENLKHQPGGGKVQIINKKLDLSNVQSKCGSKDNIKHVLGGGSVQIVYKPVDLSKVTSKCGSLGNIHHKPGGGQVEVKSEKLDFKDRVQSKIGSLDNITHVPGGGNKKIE
#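 Tau K18 P301L fragment (15 uM unlabeled plus 0.24 uM Alexa 594-labeled) in 100 mM sodium acetate pH 7 with compound, fibrillization induced by 20 uM heparin for 6 hr at 37 C. Thioflavin T (30 uM) added, fluorescence read after 1 hr (ex 450, em 510 nm).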
# Coupling enz: inhibits coupling enzyme system, counter-screen for aldolase hits; coupling enzyme system counterscreen, AmpLite Red fluorescence; activity change, negative = inhibition, % at 58.2 µM, hits read low; actives 0.67% (n = 290,000); AID 2472; in the data active = activity change below about -30%
#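 Final compound at 57.5 uM, incubated 10 min at RT with coupling enzyme reagent (glyceraldehyde-3-phosphate), then 20 min with substrate and AmpLite Red detection. Fluorescence read at 525/598 nm; tests interference with the coupling assay, not aldolase inhibition.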
# Tau fibril FP: blocks human tau fibril formation measured by polarization; actives 0.39% (n = 280,000); K18 P301L tau heparin fibrillization, Alexa594 FP, 6 h; Potency, µM (top dose mostly 57.7 µM), for the others: top-dose activity, negative = inhibition, most hits filed as inhibitors; AID 1468; note: potency is the fitted concentration of half-maximal effect; nearly all actives have a fitted effect of over 55% in size
#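 Heparin (20 uM) drove fibril formation of recombinant tau K18 P301L, 15 uM unlabeled with 0.24 uM Alexa 594 label, for 6 hr at 37 C in 100 mM sodium acetate pH 7. Fluorescence polarization (555/632 nm) read 1 hr after 30 uM ThT.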
# * = called active by the depositor; ? = inconclusive; / = no result shown; ! = a repeat was not active; [ ] = another dose, or the depositor's remark. Unless noted, calls come from the whole dose curve; as a rule, active = well fitted curve in the direction sought with a large enough effect; inconclusive = small, poorly fitted or top-dose-only effect, or another doubt; inactive = no such curve, though single readings can be large; an effect the other way counts as inactive or inconclusive. Unless noted, % is set by controls: 0 for no effect and ±100 for the full control effect.
SMILES,Sfp PPTase inh,Tau fluor counter,Tau fibril ThT,Coupling enz,Tau fibril FP
CC(C)Oc1ccc(CNC(=O)c2ccc(CS(=O)c3cccc(Cl)c3)o2)cc1 (stereo not drawn),/,-5%,-4%,/,7%
Cc1ccc(NC2CC(=O)N(c3ccc(N4CCCCC4)cc3)C2=O)cc1 (stereo not drawn),-9%,-15%,?,0,1%
CC1(C)CC(=O)c2cnc(NC(=O)CSc3nc4ccccc4o3)nc2C1,71µM*,-2%,-6%,2,6%
C=CCNc1sc(C(=O)c2cccs2)c(N)c1C#N,6%,-6%,-5%,3,0%
CC(=O)/C(N=Nc1cc(C)ccc1O)=C(\C)O,-2%,-12%,-5%,-9,-7%
COCCCn1c(N)c(-c2nc3ccccc3n2C)c2nc3ccccc3nc21,3%,16µM*[quencher],18µM*,-4,?
Cc1cc(NC(=O)CN2CCC(C)CC2)no1,40µM*,-3%,0%,0,2%
CCOc1ccc(C2c3cc(OCC)c(OCC)cc3CC(=O)N2c2ccc(C(=O)O)cc2)cc1OCC (stereo not drawn),/,-7%,-9%,/,0%
COc1cc(OC)c2c(-c3ccccc3)cc(=O)oc2c1C(CCN1CCCCC1)c1ccc2c(c1)OCO2 (stereo not drawn),13µM*!,5%,-6%,1,7%
Cc1cnc(NC(=O)/C=C/c2ccc(Br)o2)s1,-27%,2%,-2%,0,-2%
Cc1cc(Nc2cccc(Cl)c2)nc2ccc(NC(=O)c3ccc(F)cc3Cl)cc12,/,4.5µM*[quencher],?,/,?
Cc1nc2ccc(-c3nc4ccc(N)cc4[nH]3)cc2[nH]1,2%,?,16µM*,-1,5%
CCN(CC)C(=S)S,45µM*,/,/,/,/
COc1ccc(Cl)cc1NC(=S)N(Cc1ccccc1C)CC1CCC(C(=O)O)CC1 (stereo not drawn),56µM*,-11%,-11%,6,2%
Cc1ccc(Cl)cc1N1CCN(CCNC(=O)Nc2ccc(Cl)cc2)CC1,/,?,-1%,/,13µM*
COc1cccc(Cn2c(=O)n(-c3ccc(C)c(F)c3)c(=O)c3sc4ccccc4c32)c1,/,-6%,2%,/,?
O=C(Nc1ccn(Cc2c(F)c(F)cc(F)c2F)n1)c1cccc(Cn2cc([N+](=O)[O-])cn2)c1,32µM*,-18%,-5%,1,-6%
O=C(/C=C/c1c[nH]c2ccccc12)c1cccc2ccccc12,?,6.3µM*[quencher],?,-12,?
Cc1ccc(SCC(c2ccccc2)N2CCN(C)CCC2=O)cc1 (stereo not drawn),4%,/,/,4,/
O=C(c1ccc(Nc2nccc(-c3cc4ccccc4s3)n2)cc1)N1CCC(N2CCCC2)CC1,?,/,/,1,/
CCn1c(C)c(C2N3CC4(C)CN2CC(CC)(C3)C4=O)c2ccccc21 (stereo not drawn),/,-5%,-2%,/,3%
CCOC(=O)c1cnc2c(N=Nc3cccc(Cl)c3)c(N)nn2c1N,9%,-13%,2.5µM*,1,-3%
O=C(NCCc1ccccn1)/C(=C/c1ccco1)NC(=O)c1ccccc1,?,20%[2.34 µM],2%,-1,4%
COc1ccc(CN(C)CCc2ccccn2)cc1OC,50µM*,-6%,-12%,1,4%
O=C(O)c1c(C(=O)O)c2ccccc2[nH]c1=O,18%,-3%,-11%,-33*,-2%
SMILES,Sfp PPTase inh,Tau fluor counter,Tau fibril ThT,Coupling enz,Tau fibril FP
COc1ccc(CNc2ncnc3ccc(-c4ccccc4C#N)cc23)c(OC)c1,-15%,/,/,4,/
Cc1ccc(CNC(=O)C2CC(c3cc(C(F)(F)F)cc(C(F)(F)F)c3)=NO2)o1 (stereo not drawn),56µM*,-1%,-4%,1,6%
Cc1ccc2nc(C)cc(N3CCOCC3)c2c1,-11%,0%,5%,0,0%
O=c1cc(N2CCc3ccccc32)[nH]c(=O)n1-c1ccccc1Cl,2%,-17%,?,5,-13%
CCCC(C)c1nnc(NC(=O)c2cc(C(=O)OC)cc([N+](=O)[O-])c2)s1 (stereo not drawn),14µM*,-19%,-12%,5,5%
Fc1cccc(-c2n[nH]c(=S)n2-c2ccccc2)c1,14%,/,/,4,/
COc1ccc(-c2nc3cc(C)ccn3c2NC(=O)c2cccc(F)c2)cc1,/,-21%,-15%,/,7%
Cc1ccnc(NC(=O)c2ccccc2[N+](=O)[O-])c1,22µM*,4%,-10%,-2,2%
COCCCNS(=O)(=O)c1ccc2[nH]c3c(c2c1)CCCCC3,0%,/,/,1,/
Cc1[nH]c2ccccc2c1C(c1ccccn1)c1c(C)[nH]c2ccccc12,40µM*,?,?,-71*,17%
O=[N+]([O-])c1ccc2c(c1)N([O-])C1(CCCCC1)[N+]2=O,7.1µM*,?,3.5µM*,-51*,11µM*
COc1ccccc1CNC(=O)c1cc(Sc2cccc(Cl)c2)nc2ccccc12,/,-21%,-5%,/,-5%
CCOc1ccccc1NC(=O)C(=O)N/N=C/c1ccc([N+](=O)[O-])cc1,11%,-18%,-15%,0,-6%
COc1ccc(CC(=O)N/N=C/c2cccn2-c2ccc([N+](=O)[O-])cc2)cc1OC,56µM*,-19%,-12%,0,7%
CCc1ccc(OC(C)C(=O)N2CCC(c3nc4ccccc4s3)CC2)cc1 (stereo not drawn),/,-7%,-18%,/,2%
Cc1ccc2nc(/N=C(\N)NC(=O)NC3CCCCC3)nc(C)c2c1,45µM*,-14%,?,0,-3%
CCCCC/C=C\C/C=C\C/C=C\C/C=C\CCCC(=O)O[C@@H](CO)COC(=O)CCCCCCCCCCCCCCCCC,17%,-2%,-4%,0,-2%
COc1ccc(N=N/C(C(C)=O)=C(/C)O)cc1,14%,-13%,16µM*,2,2%
COc1ccc(NC(=O)Nc2cccc(OCc3cc(=O)n4cccc(C)c4n3)c2)c(OC)c1,/,7.1µM*[quencher],?,/,?
COC(=O)c1ccc2nc(C)cc(Nc3cccc(Cl)c3C)c2c1,/,-10%,-3%,/,-7%
